Growth data for 40 molecules are collected here from PubChem BioAssay (NCI).

Compounds without any hit were thinned out: in the full panel of roughly 83,000, 20% have a hit.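 Testing used 96-well plates and a 48-hour single-concentration exposure. Example: -40 means 40% of the starting cells died.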 Unmarked numbers belong to inactive results. The source made the active and inactive calls.

The test system of this assay is OVCAR-5 ovarian. In words: NCI-60 one-dose screen, 48 h (100 = growth as untreated, 0 = no growth, -100 = all killed). The note with it: 10 µM. How it is done: Growth inhibition of the OVCAR-5 human tumor cell line is measured as a screen for anti-cancer activity. Cells are grown in 96 well plates and exposed to the test compound for 48 hours. Compounds are tested at a single concentration, which is 10^-5 M for most compounds. The reported endpoint is percent growth (GI% or GIPRCNT), where numbers from 0 - 100% represent growth inhibition, and numbers from -100% - 0 represent cell death. For example, a value of 40 represents 60% growth inhibition. A value of 0 means no net growth occurred over the course of the experiment. A value of -40 indicates 40% of cells at the beginning of the experiment died by the end of the experiment. A value of -100 means all cells are dead at the end of the experiment.
NCI-60 Human Tumor Cell Lines Screen was performed using the standard one-dose NCI protocol, which is described in more detail at https://dtp.cancer.gov/discovery_development/nci-60/default.htm.
Compounds with GIPRCNT values below 10 were considered active. Activity score was based on GIPRCNT using the following formula: […]
Score is 0 for GIPRCNT values of 100 or above, 50 for GIPRCNT values of 0, and 100 for GIPRCNT values of -100.
Take `CC1=C(COCCOC(=O)c2ccc(S(=O)(=O)F)cc2)C2=C(C)C3(CC3)[C@@](C)(O)C(=O)C2=C1`: the growth was -43.7% (active). On to `COc1cc2cc(C(=O)N3C[C@@H](CCl)c4c3cc(OC(=O)N3CCN(C(=O)CCC(=O)N5CCN(C)CC5)[C@@H]5CSSC[C@@H]53)c3ccccc43)[nH]c2c(OC)c1OC`, for which the growth was -35.6% (active). In the case of `C#CCCCN(CCNc1ccnc2cc(Cl)ccc12)C(=O)CCC(=O)O[C@@H]1O[C@@H]2OC3(C)CC[C@H]4[C@H](C)CC[C@@H]([C@H]1C)[C@@]24OO3`, the growth is 45.1%.

For `COCCOCCOCCOc1ccc(-n2cc(CCCN(CCNc3ccnc4cc(Cl)ccc34)C(=O)CCC(=O)O[C@@H]3O[C@@H]4OC5(C)CC[C@H]6[C@H](C)CC[C@@H]([C@H]3C)[C@@]46OO5)nn2)cc1`, the growth is 52.2%. In the case of `CC12OOC(C)(OO1)C2CCC(=O)OCCNc1ccnc2cc(Cl)ccc12` (stereo not given) it was 94.7%. On to `CC(C)C[C@H](NC(=O)CNC(=O)C[C@H]1O[C@@H]2OC3(C)CC[C@H]4[C@H](C)CC[C@@H]([C@H]1C)[C@@]24OO3)B(O)O`, for which the growth is -28.3% (active). Regarding `C[C@H]1[C@H](OC(=O)CCC(=O)Nc2cnccn2)O[C@@H]2OC3(C)CC[C@H]4[C@H](C)CC[C@@H]1[C@@]24OO3`, the growth was 35.2%.

In the case of `C=CCN=C([Se])NC(=O)c1ccc2c(c1)OCO2`, the growth was 117%. In the case of `COCCOCCOCCOc1ccc(-n2cc(-c3ccc(O[C@H]4O[C@@H]5OC6(C)CC[C@H]7[C@H](C)CC[C@@H]([C@H]4C)[C@@]57OO6)cc3)nn2)cc1` it was 72%; in that of `CC[C@]12C=CCN3CC[C@@]4(c5ccc(OC)cc5N(C)[C@H]4[C@@](O)(C(=O)OC)[C@@H]1OC(=O)CCCC[P+](C1CCCCC1)(C1CCCCC1)C1CCCCC1)[C@@H]32`, 5.84% (active). In the case of `CC[C@]12C=CCN3CC[C@@]4(c5ccc(OC)cc5N(C)[C@H]4[C@@](O)(C(=O)OC)[C@@H]1OC(=O)CCC[P+](c1ccc(C)cc1)(c1ccc(C)cc1)c1ccc(C)cc1)[C@@H]32` it was -95.9% (active); in that of `O=C(/C=C/c1ccccc1Cl)c1nc2ccccc2n1Cc1ccc(F)cc1`, -66.3% (active). The same measure for `CC12OOC(C)(OO1)C2CCC(=O)NCCNc1ccnc2cc(Cl)ccc12` (stereo not given): 102%; for `O=C(NCCCCC(c1ccc(F)cc1)c1ccc(F)cc1)Nc1ccc([N+](=O)[O-])c(C(F)(F)F)c1`: 11.8%. Turning to `C[C@H]1[C@@H](Oc2ccc(-c3cn(-c4ccnc5cc(Cl)ccc45)nn3)cc2)O[C@@H]2OC3(C)CC[C@H]4[C@H](C)CC[C@@H]1[C@@]24OO3`, the growth was 19.2%. In the case of `CC[C@]12C=CCN3CC[C@@]4(c5ccc(OC)cc5N(C)[C@H]4[C@@](O)(C(=O)OC)[C@@H]1OC(=O)CCC[P+](c1ccc(F)cc1)(c1ccc(F)cc1)c1ccc(F)cc1)[C@@H]32` it was 67%.

`CC1=C(C=O)C2=C(C)C3(CC3)[C@@](C)(O)C(=O)C2=C1`: the growth was 36.7%. In the case of `O=C(/C=C/c1ccc(Cl)cc1Cl)c1nc2ccccc2n1Cc1ccc(Br)cc1` it was 98%. Regarding `COc1ccc2cc([C@H](C)C(=O)[Se]CCC#N)ccc2c1`, the growth was -31.8% (active). With `COC(=O)C[C@](O)(CCC(C)C)C(=O)O[C@@H]1C(OC)=C[C@]23CCCN2CCc2cc4c(cc2[C@H]13)OCO4`, the growth is -35.9% (active).

Turning to `CC[C@@]12CC(C(=O)OC)=C3Nc4cc5c(cc4[C@@]34CCN(C[C@H]3O[C@H]31)[C@@H]24)[C@@H]1[C@H](O5)[C@@H](O)[C@@]2(CC)CC(C(=O)OC)=C3Nc4cc(OC)ccc4[C@@]34CCN1[C@@H]24`, the growth was 34.3%. As for `COc1cc(OC)c(S(=O)(=O)N(CCCl)CCCl)cc1C(=O)/C=C/c1cc(OC)c(OC)c(OC)c1`, the growth is -1.21% (active).

As for `CC12OOC(C)(OO1)C2CCC(=O)NCCCNc1ccnc2cc(Cl)ccc12` (stereo not given), the growth was 84.4%. The same measure for `O=C([Se]C1C=CCCC1)c1ccc(C(=O)[Se]C2C=CCCC2)s1` (stereo not given): -89.2% (active). As for `CC1=C2C(=C[C@@](C)(COP(=O)(Oc3ccccc3)Oc3ccccc3)[C@@H]2O)C(=O)[C@@](C)(O)C12CC2`, the growth is -64.5% (active). In the case of `CC(=C\C(=O)Oc1ccc2c3c1OC1C(O)CCC4(O)C(C2)N(CC2CCC2)CCC314)/C=C1\CCCc2ccccc21` (stereo not given), the growth was 72.1%.

As to `Cc1ccc2[nH]c(=S)n(-c3ccc(F)cc3)c(=O)c2c1`, the growth is 106%. In the case of `C[C@H]1[C@H](OC(=O)CCC(=O)N(CCCc2cn(-c3ccc(C#N)cc3)nn2)CCNc2ccnc3cc(Cl)ccc23)O[C@@H]2OC3(C)CC[C@H]4[C@H](C)CC[C@@H]1[C@@]24OO3` it was 54.5%; in that of `C[C@H]1[C@H](OC(=O)CCC(=O)N(CCCc2cn(-c3ccc(CN4CCOCC4)cc3)nn2)CCNc2ccnc3cc(Cl)ccc23)O[C@@H]2OC3(C)CC[C@H]4[C@H](C)CC[C@@H]1[C@@]24OO3`, 42.1%; in that of `COP(=O)(CC(F)(F)C(F)(F)F)OC`, 68.9%.

Turning to `O=C(/C=C/c1ccc(Cl)cc1)c1nc2ccccc2n1Cc1ccc(F)cc1`, the growth was 19.1%. In the case of `CC(C)N=C([Se])NC(=O)c1cccs1` it was -22.6% (active); in that of `CC(C)N=C([Se])NC(=O)c1ccccc1`, -55.9% (active); in that of `O=C(/C=C/c1ccco1)c1nc2ccccc2n1Cc1ccc(F)cc1`, 89.4%.

In the case of `O=C(/C=C/c1cccc(Br)c1)c1nc2ccccc2n1Cc1ccc(Br)cc1`, the growth was -50.4% (active). The same measure for `CC[C@]12C=CCN3CC[C@@]4(c5ccc(OC)cc5N(C)[C@H]4[C@@](O)(C(=O)OC)[C@@H]1OC(=O)CCC[P+](C1CCCCC1)(C1CCCCC1)C1CCCCC1)[C@@H]32`: 11%.

Take `CCOP(=O)(CC(F)(F)C(F)(F)F)OCC`: the growth is 50.7%. Turning to `CC[C@]12C=CCN3CC[C@@]4(c5ccc(OC)cc5N(C)[C@H]4[C@@](O)(C(=O)OC)[C@@H]1OC(=O)CCCC[P+](c1ccc(C)cc1)(c1ccc(C)cc1)c1ccc(C)cc1)[C@@H]32`, the growth was -96% (active). In the case of `O=C(/C=C/c1ccc(F)cc1)c1nc2ccccc2n1Cc1ccc(Br)cc1` it was -55.1% (active). With `COC(=O)C[C@](O)(CCCC(C)C)C(=O)O[C@H]1C(OC)=C[C@@]23CCCN2CCc2cc4c(cc2[C@@H]13)OCO4`, the growth was 5.45% (active).
